From ChEMBL document CHEMBL3988442, “University of Dundee, Small-Polar-MMV Screening Library” (2021)
For some of these results: Entries with a potency or affinity are not part of this list.

How the values were obtained:
Parameters in all cases: scale not given: direction of the effect not stated beside the values
[1] = molecular target: Protein translocase subunit SecA (Escherichia coli (strain K12)) (UniProt P10408); test: Assay to Identify E. coli SecA ATPase Inhibitors; format: functional; details: 30 µM
Protein translocase subunit SecA (Escherichia coli (strain K12)), sequence (P10408 whole entry): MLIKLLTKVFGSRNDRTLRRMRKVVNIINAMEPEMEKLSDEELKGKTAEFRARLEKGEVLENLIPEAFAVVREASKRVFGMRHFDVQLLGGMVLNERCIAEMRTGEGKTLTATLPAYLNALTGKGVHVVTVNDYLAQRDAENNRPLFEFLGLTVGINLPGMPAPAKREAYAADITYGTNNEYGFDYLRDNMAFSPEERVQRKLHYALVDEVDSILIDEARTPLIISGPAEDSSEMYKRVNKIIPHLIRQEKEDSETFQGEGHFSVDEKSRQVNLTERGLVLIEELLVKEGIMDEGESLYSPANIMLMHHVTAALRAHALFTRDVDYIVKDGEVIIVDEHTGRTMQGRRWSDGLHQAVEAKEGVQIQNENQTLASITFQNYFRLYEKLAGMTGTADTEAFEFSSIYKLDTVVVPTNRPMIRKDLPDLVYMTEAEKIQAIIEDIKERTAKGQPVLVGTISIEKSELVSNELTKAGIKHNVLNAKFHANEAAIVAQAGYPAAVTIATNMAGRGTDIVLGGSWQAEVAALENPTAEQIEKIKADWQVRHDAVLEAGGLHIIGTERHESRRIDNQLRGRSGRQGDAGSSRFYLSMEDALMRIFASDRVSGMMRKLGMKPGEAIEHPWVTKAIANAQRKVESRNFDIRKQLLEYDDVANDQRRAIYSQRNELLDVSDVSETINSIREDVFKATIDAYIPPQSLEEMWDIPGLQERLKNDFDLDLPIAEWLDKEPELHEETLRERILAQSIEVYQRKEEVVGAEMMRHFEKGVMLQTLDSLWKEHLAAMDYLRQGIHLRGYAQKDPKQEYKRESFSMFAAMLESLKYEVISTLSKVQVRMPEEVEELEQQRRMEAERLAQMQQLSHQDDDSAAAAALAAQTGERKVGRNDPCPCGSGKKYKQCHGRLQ

[2] = molecular target: T1, Ubiquitin-activating enzyme e1, putative (Leishmania donovani (strain BPK282A1)) (UniProt E9BSI1); test: Leishmania donovani Ubiquitin Activating Enzyme (LdE1); format: functional; details: 30 µM
T1 sequence (whole entry): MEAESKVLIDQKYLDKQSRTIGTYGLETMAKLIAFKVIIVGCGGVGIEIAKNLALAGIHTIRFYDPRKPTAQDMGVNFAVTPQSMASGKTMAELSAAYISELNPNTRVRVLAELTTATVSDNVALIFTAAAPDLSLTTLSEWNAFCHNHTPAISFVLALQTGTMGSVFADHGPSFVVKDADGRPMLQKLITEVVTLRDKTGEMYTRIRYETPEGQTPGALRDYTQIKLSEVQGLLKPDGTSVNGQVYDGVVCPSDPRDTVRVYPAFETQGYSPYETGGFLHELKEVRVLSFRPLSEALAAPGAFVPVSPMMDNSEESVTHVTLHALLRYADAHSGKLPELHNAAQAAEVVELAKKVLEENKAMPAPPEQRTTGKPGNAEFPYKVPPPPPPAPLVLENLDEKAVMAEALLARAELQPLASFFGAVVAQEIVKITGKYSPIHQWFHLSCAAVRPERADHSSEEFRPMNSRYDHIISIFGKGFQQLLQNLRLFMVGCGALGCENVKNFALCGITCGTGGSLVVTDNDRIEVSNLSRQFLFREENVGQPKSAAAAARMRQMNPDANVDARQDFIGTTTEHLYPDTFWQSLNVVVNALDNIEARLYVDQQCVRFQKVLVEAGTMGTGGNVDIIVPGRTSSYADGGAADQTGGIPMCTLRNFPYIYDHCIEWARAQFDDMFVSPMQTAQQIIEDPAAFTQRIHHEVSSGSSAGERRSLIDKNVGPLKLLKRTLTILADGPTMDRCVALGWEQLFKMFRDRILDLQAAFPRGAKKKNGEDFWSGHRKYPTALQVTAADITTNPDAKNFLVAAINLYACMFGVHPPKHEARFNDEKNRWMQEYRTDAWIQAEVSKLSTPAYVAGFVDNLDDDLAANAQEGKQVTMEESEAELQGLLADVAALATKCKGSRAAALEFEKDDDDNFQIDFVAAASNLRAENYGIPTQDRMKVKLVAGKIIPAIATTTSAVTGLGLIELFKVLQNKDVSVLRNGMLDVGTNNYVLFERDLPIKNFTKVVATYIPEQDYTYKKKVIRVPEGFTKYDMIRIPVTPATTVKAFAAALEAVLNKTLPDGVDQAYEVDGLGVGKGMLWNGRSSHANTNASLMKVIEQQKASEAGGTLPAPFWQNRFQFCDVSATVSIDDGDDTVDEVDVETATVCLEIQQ

[3] = molecular target: AMP-activated protein kinase, AMPK (Homo sapiens) (UniProt P54646+O43741+P54619+Q9UGJ0+Q9Y478+Q13131+Q9UGI9); test: AMP-dependent Kinase enzyme assay. An in vitro enzyme assay that detects ADP turnover that is directly proportional to AMPK activity. This uses naive AMPK that is activated during the assay with MK-8722; format: functional; details: 30 µM
[4] = molecular target: Sialic acid-binding Ig-like lectin 9 (Homo sapiens) (UniProt Q9Y336); test: Hs-Siglec9 ALPHAscreen SOP 20170721; details: 10 µM
Sialic acid-binding Ig-like lectin 9 (Homo sapiens), sequence (Q9Y336 whole entry): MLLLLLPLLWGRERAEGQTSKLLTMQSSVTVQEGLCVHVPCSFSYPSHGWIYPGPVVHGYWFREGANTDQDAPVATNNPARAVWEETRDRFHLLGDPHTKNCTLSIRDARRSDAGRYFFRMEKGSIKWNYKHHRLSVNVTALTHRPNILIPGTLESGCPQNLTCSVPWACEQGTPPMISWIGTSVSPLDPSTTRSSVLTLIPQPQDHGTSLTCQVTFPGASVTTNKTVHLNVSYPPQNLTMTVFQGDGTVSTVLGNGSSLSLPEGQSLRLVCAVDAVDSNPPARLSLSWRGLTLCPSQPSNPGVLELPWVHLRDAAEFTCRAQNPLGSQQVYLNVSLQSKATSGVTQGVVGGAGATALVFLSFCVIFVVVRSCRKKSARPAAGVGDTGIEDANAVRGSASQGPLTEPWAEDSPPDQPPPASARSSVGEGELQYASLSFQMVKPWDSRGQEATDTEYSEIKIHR

[5] = test system: Trypanosoma cruzi; test: Trypanosoma cruzi phosphomannomutase and mannose-1-phosphate guanylyltransferase assay; format: functional; details: 10 µM
[6] = molecular target: T2, Arginase-2, mitochondrial (Homo sapiens) (UniProt P78540); test: in vitro enzyme assay to detect the production of urea directly proportional to the activity of Arginase II; format: functional; details: 33.3 µM; further: in the data most compounds retested in dose-response had high values
T2 sequence (whole entry): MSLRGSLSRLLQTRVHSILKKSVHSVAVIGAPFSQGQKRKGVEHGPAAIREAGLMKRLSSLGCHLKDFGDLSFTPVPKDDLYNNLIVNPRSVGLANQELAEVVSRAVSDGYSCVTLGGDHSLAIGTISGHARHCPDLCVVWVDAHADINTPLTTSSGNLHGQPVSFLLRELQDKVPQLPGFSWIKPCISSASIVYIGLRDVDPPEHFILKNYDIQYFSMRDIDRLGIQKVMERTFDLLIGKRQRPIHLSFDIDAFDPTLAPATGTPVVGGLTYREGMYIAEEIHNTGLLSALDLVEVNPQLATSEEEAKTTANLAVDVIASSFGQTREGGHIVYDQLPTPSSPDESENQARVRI

[7] = molecular target: T3, Proteasome subunit beta (Trypanosoma cruzi) (UniProt O96673); test: Trypanosoma cruzi proteasome chymotrypsin-like activity (TcProtChymo) assay.; further: in the data most compounds retested in dose-response had high values; format: functional; details: 9.37 µM
T3 sequence (whole entry): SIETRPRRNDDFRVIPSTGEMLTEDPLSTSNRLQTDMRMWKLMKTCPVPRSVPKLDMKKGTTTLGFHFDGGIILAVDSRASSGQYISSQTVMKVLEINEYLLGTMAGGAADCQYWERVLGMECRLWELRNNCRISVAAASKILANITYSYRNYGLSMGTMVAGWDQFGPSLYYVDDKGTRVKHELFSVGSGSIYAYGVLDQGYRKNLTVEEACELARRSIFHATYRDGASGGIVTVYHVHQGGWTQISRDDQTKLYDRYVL

[8] = organism: Homo sapiens; test: To identify inhibition of the IFN signalling (Jak-Stat) pathway via expression of an eGFP reporter gene under the control of an IFN-stimulated response element (ISRE) containing MxA promoter.; format: functional; details: 30 µM
[9] = molecular target: T4, Tyrosyl-tRNA synthetase, putative (Trypanosoma cruzi (strain CL Brener)) (UniProt Q4DSP6); test: Trypanosoma cruzi tyrosyl tRNA synthetase (TcYRS) _High Tyrosine SOP; format: functional; details: 30 µM; further: in the data most compounds retested in dose-response had high values
T4 sequence (whole entry): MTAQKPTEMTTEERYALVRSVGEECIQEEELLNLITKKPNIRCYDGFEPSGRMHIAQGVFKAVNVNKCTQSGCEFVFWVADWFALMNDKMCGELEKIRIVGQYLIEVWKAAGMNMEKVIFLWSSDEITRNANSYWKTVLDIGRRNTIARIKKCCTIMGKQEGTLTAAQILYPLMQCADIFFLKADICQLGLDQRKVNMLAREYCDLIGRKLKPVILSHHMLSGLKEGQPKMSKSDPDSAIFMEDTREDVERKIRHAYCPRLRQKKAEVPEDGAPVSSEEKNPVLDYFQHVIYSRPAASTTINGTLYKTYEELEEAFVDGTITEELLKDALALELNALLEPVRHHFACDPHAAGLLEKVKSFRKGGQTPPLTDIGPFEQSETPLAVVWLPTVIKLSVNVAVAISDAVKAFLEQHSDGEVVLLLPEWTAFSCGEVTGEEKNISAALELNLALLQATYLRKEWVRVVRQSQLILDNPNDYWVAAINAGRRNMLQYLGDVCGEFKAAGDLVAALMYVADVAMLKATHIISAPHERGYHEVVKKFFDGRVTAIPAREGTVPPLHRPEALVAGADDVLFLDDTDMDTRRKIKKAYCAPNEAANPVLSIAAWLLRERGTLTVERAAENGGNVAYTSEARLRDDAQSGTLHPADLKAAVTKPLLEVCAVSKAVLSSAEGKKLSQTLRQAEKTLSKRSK

[10] = molecular target: T4, Tyrosyl-tRNA synthetase, putative (Trypanosoma cruzi (strain CL Brener)); test: Trypanosoma cruzi tyrosyl tRNA synthetase (TcYRS) SOP; format: functional; details: 30 µM
[11] = molecular target: Chromo domain-containing protein 1 (Saccharomyces cerevisiae (strain ATCC 204508 / S288c) (Baker's yeast)) (UniProt P32657); test: ScCHD-1 Enzyme Inhibition Assay; format: functional; details: 30 µM; further: in the data most compounds retested in dose-response had high values
Chromo domain-containing protein 1 (Saccharomyces cerevisiae (strain ATCC 204508 / S288c) (Baker's yeast)), sequence (P32657 whole entry, the tested form may be a part): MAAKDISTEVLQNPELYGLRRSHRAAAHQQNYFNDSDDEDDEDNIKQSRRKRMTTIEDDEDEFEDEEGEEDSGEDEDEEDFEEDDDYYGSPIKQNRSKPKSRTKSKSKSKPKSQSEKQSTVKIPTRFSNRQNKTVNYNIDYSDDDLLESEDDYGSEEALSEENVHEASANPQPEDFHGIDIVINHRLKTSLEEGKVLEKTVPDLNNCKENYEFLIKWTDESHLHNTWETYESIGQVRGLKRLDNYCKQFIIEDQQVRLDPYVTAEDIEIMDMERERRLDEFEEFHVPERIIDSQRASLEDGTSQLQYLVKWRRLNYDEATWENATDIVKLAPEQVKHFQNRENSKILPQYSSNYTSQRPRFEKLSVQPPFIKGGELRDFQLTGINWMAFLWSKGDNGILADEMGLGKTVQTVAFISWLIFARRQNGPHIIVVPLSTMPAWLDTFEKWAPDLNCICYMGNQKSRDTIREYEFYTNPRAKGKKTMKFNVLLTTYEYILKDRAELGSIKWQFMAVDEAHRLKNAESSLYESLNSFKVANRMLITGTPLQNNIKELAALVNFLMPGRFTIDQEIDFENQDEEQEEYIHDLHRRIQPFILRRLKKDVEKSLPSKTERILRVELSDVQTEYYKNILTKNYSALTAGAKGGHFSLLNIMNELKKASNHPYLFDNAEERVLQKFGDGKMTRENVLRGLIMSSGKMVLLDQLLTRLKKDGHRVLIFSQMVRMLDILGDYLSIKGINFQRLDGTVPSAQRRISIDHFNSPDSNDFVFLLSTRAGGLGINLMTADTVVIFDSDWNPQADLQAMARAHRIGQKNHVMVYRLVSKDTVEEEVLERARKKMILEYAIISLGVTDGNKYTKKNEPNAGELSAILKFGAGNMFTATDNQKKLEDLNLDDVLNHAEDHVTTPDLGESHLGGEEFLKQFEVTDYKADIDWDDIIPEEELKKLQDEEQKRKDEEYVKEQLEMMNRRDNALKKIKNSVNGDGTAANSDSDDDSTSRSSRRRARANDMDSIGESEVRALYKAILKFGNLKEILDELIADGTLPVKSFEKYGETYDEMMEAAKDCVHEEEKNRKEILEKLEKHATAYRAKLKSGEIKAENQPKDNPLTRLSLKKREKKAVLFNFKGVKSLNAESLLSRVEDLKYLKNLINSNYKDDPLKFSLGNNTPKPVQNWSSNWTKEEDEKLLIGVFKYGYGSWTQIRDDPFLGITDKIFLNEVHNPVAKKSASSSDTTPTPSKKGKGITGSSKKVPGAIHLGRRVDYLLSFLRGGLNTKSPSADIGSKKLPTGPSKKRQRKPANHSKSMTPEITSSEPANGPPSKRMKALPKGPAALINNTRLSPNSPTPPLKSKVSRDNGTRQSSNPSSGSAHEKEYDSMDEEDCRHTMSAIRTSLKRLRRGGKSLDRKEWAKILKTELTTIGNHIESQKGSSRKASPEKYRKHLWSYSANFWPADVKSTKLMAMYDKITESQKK

| SMILES | Percent Effect [1] [%] | Percent Effect [2] [%] | Percent Effect [3] [%] | Percent Effect [4] [%] | Percent Effect [5] [%] | Percent Effect [6] [%] | Percent Effect [7] [%] | Percent Effect [8] [%] | Percent Effect [9] [%] | Percent Effect [10] [%] | Percent Effect [11] [%] |
| --- | --- | --- | --- | --- | --- | --- | --- | --- | --- | --- | --- |
| O=C1O[C@@H]2CN(Cc3ccccc3)C[C@@H]2N1CCCN1CCOCC1 | -6.39 | 2.67 | -0.894 | 2 | -3.8 | -0.521 | 15.2 | 20 | 4.92 | 11.1 | -5.71 |
| CCN(CC1CCCO1)C(=O)Nc1cc(OC)c(OC)cc1C (stereo unspecified) | -8.28 | 27.9 | -14.4 | 12.7 | 4.06 | -2.28 | 9.26 | -8.32 | 8.37 | 21.5 | -9.07 |
| CC(C)COCC(NC(=O)c1ccccn1)c1ccco1 (stereo unspecified) | -2.06 | 13.5 | -1.56 | 0.407 | 4.62 | -8.02 | 5.04 | 5.29 | 9.36 | 16.1 | -8.79 |
| Cc1c[nH]c(CN(C)C(=O)c2cccc(CCC(C)(C)O)c2)n1 | -4.48 | 8 | -4.37 | 15.8 | 5.16 | 20.3 | 18 | -2.28 | 3.83 | 16.1 | -3.88 |
| COCCC(=O)N1CC2(CCN(Cc3cccc(Cl)c3)CC2)C1 | -1.79 | 5.33 | 5.28 | 2.57 | -7.09 | 3.03 | 10.8 | 6 | 4.25 | 11.5 | -4.02 |
| Cc1ccc(N(C)C2CCN(C(=O)c3ccsc3)CC2)nn1 | -3.77 | 5.2 | 5.3 | 11.4 | 5.62 | -7.47 | 10.6 | 1.47 | 5.83 | 19.5 | -7.83 |
| COc1c(C2CCCN2C(=O)c2ccnc(N(C)C)c2)c(C)nn1C (stereo unspecified) | -4.71 | 5.2 | 4.01 | 13.2 | -4.21 | 2.74 | 5.58 | 14 | 4.76 | 7.06 | -20 |
| CN1CCC(NC(=O)NCCNc2ccccn2)CC1 | -2.67 | 16.2 | -6.97 | 16.2 | 4.92 | 3.14 | 16.5 | 5.52 | 3.96 | 15.8 | -6.11 |
| Cc1cccc(CNCc2c(C)nn(C)c2N2CCOCC2)n1 | 0.786 | 8.22 | 4.7 | 2.65 | 5.09 | 13.2 | 19.3 | -6.96 | 8.6 | 15 | -6.04 |
| COC(=O)CN1CC(c2nc(Cc3ccccc3)no2)C1 | -5.1 | 13.7 | -3.81 | 14.3 | 2.35 | 2.27 | 11.9 | 12.4 | 8.6 | 15 | -6.9 |
| CCN(CC)CCNC(=O)c1ccn(COc2cc(C)cc(C)c2)n1 | -1.61 | 9.33 | 0.388 | 2.31 | -0.197 | -8.28 | 21.4 | 0.95 | 6.35 | 15.4 | -9.92 |
